High-throughput results as filed in PubChem BioAssay.
LmPK inhibitor: qHTS Assay for Inhibitors of Leishmania Mexicana Pyruvate Kinase (LmPK) | purified LmPK, Kinase-Glo ATP luminescence, 1 h | Potency, µM (top dose mostly 57.5 µM), hits mostly inhibitors | 290,000 tested, 0.37% active | Q27686 | AID 1721, 2009
Target sequence (Q27686 whole entry, looked up): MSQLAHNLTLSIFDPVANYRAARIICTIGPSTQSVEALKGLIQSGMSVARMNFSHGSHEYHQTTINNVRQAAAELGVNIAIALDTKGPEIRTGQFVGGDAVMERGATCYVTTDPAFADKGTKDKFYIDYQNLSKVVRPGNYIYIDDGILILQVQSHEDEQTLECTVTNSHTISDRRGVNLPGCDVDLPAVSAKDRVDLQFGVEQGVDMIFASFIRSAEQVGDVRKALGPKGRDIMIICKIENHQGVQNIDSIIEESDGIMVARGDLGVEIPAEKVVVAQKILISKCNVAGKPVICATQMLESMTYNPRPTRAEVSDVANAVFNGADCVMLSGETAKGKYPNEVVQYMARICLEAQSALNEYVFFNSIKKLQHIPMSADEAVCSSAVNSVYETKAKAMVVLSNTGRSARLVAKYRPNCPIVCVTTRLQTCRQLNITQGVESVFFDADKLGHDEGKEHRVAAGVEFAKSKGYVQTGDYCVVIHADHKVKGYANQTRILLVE
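Kinase-Glo luminescence read after 1 h RT reaction of 0.1 nM LmPK with 0.5 mM PEP and 0.1 mM ADP. Activity scaled between uninhibited and enzyme-free controls.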
Tb PYK inh: qHTS of Trypanosoma Brucei Inhibitors. 410,000 tested, 0.12% active. Potency, µM (top dose mostly 76.8 µM), actives largely listed as inhibitors. pyruvate kinase (Trypanosoma brucei), Q57TT1. TbPYK enzyme, Kinase-Glo Plus ATP luminescence, 45 min; also: nearly all actives have a fitted effect of over 50% in size
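ADP (130 uM final) triggers the TbPYK reaction after compound addition; incubation is 45 min at room temperature. Kinase-Glo Plus is then added and luminescence imaged. Normalized data are fitted to concentration-effect curves.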
Sm TGR inh: qHTS Assay for the Inhibitors of Schistosoma Mansoni Peroxiredoxins | Schistosoma mansoni thioredoxin glutathione reductase (TGR), Q962Y6 | purified TGR, DTNB reduction, TNB absorbance 405 nm | Potency, µM (series often up to 114 µM), actives largely listed as inhibitors | 360,000 tested, 3% active | AID 485364, 2010; also: nearly all actives have a fitted effect of over 60% in size
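First, TGR (20 nM dispensed) and NADPH were mixed with compound. Second, a 15 min room-temperature incubation followed. Third, further NADPH and then DTNB were added to start the reaction. Finally, TNB absorbance was monitored kinetically.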
Shiga toxin inh: A qHTS for Small Molecule Inhibitors of Shiga Toxin; Vero cells, Shiga toxin protein synthesis inhibition reporter; inhibition, % at 38.7 µM; 290,000 tested, 9.2% active; AID 2315, 2010; in the data active = inhibition mostly above about 28%, no sharp cut-off; inactive = mostly below about 43%
Giardia FBPA inh: qHTS Assay for Inhibitors of Fructose-1,6-bisphosphate Aldolase from Giardia Lamblia. purified Giardia FBPA. Potency, µM (doses to about 59.6 µM), most hits filed as inhibitors. 290,000 tested, 0.71% active; also: nearly all actives have a fitted effect of over 55% in size
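40 nM FBPA preincubated 10 min at RT with compound (up to 57.5 uM final), then substrate plus GAPDH/TPI/NAD/arsenate coupling and diaphorase/resazurin added. Fluorescence read after 20 min at RT, 525/598 nm.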
CHX counter: Cycloheximide Counterscreen for Small Molecule Inhibitors of Shiga Toxin | 300,000 tested, 12% active | max response, % | cell reporter, cycloheximide protein synthesis inhibition counterscreen; in the data active = max response mostly above about 13%, no sharp cut-off; inactive = mostly below about 14%; also: read at 38.3 µM for the half of the compounds with a filed dose
Numbers stand for hits; - = inactive; ? = inconclusive; . = no result given; ! = a repeat was not active; [ ] = remark or other dose. The full list was thinned out, with hits kept by preference. Unless noted, calls follow the shape of the dose curve; as a rule, active = well fitted curve in the direction sought with a large enough effect; inconclusive = small, poorly fitted or top-dose-only effect, or another doubt; inactive = no such curve, though single readings can be large; an effect the other way counts as inactive or inconclusive.

SMILES	LmPK inhibitor	Tb PYK inh	Sm TGR inh	Shiga toxin inh	Giardia FBPA inh	CHX counter
COc1ccc(NC(=O)C2CCN(S(=O)(=O)c3cccc(-c4noc(C)n4)c3)CC2)cc1OC	.	-	-	.	.	.
O=C(NCc1ccccc1)c1ccc(-c2ccccc2C(F)(F)F)o1	-	-	?	-	-	37!
CC(C)N(Cc1nccn1C)C(=O)CCc1nnc(CCCc2ccccc2)o1	-	-	-	59	-	56
O=C(CO/N=C1\CCCc2nonc21)Nc1ccccc1Cl	-	-	-	-	-	-
Cc1ccc(-c2cc(NC(=O)COc3c(C)cc(C)cc3C)on2)cc1	.	-	-	.	.	.
COc1cc(/C=N/NC(=O)c2ccc(C)nc2)cc([N+](=O)[O-])c1O	-	-	-	-	-	-
O=C(CN1CCCCC1)N/N=C/c1ccc(Cl)cc1	-	-	-	45.4	-	14.0
COc1ccc(-c2nc3n(c(=O)c2C#N)CCCS3)cc1	-	-	-	-	-	15
CCOC(=O)c1ccc(-n2c(CCC(=O)O)ccc2-c2ccc(Br)cc2)cc1	.	-	20µM	.	.	.
O=C(O)c1ccc(-c2nc(-c3ccc(Cl)cc3)cs2)cc1	-	-	-	81.2	-	32.1
O=C(Nc1ccccc1)c1nnsc1S(=O)c1ccc(Cl)cc1 (stereo not given)	-	?	0.1µM	-	-	-
CCC(=O)C1CCCN(C(=O)CCc2nnc(-c3ccc(C(C)=O)s3)o2)C1 (stereo not given)	-	-	?	98	-	40
Cc1ccc(Nc2cc(C(=O)NC3CCCC3)c3ccccc3n2)cc1C	.	-	-	.	.	.
Fc1ccc(OCc2nc(-c3ccc(Br)o3)no2)c(F)c1	-	-	?	62.4	-	17.6
Oc1ccc(N2CCN(C(=S)NCCc3ccccc3)CC2)cc1	-	?	-	-	-	24
O=C(O)c1cc(-c2ccc3ccccc3c2)nc2ccc(F)cc12	-	-	-	30	-	22
O=C(CN1CCN(CC(=O)c2ccc(F)cc2)CC1)Nc1ccccc1Cl	-	-	14µM	-	-	-
COc1cccc(OC)c1C(=O)Nc1cccc(C(=O)Nc2cccc(C(=O)O)c2)c1	-	-	-	-	-	-
O=S(=O)(c1ccccc1)n1nc(-c2ccccc2)nc1NCc1ccco1	-	-	-	74	-	30
CC(C)(C)c1nn(-c2ccccc2)c2[nH]c(=O)c(CNc3ccc4c(c3)OCCO4)cc12	-	-	-	-	-	16.4
CCOC(=O)c1ccc(N[C@@H]2CCN3C(=O)c4ccccc4[C@@H]3C[C@H]2O)cc1	.	-	.	.	.	.
CC1Cc2c([nH]c3ccccc23)C(=O)N1 (stereo not given)	-	-	-	-	-	-
CCN(CC(=O)Nc1ccc(NC(C)=O)cc1)C(=O)Cc1ccc(S(=O)(=O)N2CCOCC2)s1	.	-	-	.	.	.
Cc1ccc(NC2=C(N3CCCCC3)C(=O)c3ccccc3C2=O)cc1	-	-	12.6µM	106.8	?	49.6
CC(C)CC(=O)Nc1ccc(N2CCOCC2)cc1	-	-	-	89	-	-
SMILES	LmPK inhibitor	Tb PYK inh	Sm TGR inh	Shiga toxin inh	Giardia FBPA inh	CHX counter
COc1ccc(C(=O)NCCn2cc(SCc3ccc(C(F)(F)F)cc3)c3ccccc32)cc1OC	.	-	-	.	.	.
CC(C)(C)NC(=O)CCCCCCCC(=O)NC(C)(C)C	-	-	-	-	-	-
O=C(Cn1cnc2ccccc2c1=O)c1ccc(OC(F)F)cc1	-	-	-	57	-	34
CC(NC(=O)CN(c1ccc(Cl)cc1Cl)S(=O)(=O)c1ccccc1)c1ccccc1 (stereo not given)	.	-	-	.	.	.
Cc1nc(-c2cc(-c3ccc(Cl)cc3)no2)cs1	-	-	-	83.2	-	52.3
C#CCNC(=O)C1=C[C@@H](c2cn(C(C)=O)c3ccccc23)C[C@@H](OCCCCO)O1	-	-	40µM	-	-	-
CCOC(=O)N1CCC(NC(=O)CS(=O)(=O)Cc2nc(-c3cccc(Cl)c3)oc2C)CC1	-	-	35µM	-	-	-
CCN(C(=O)c1ccco1)c1nnc(-c2cccnc2)s1	-	-	-	75	-	34
COc1ccc(N(Cc2cccs2)C(=O)COc2cc(C)c(Cl)c(C)c2)cc1	.	-	-	.	.	.
CCCc1cc(C(=O)N/N=C/c2cccn2C)cs1	-	-	-	110	.	62
Cc1nc(C(=O)O)cc([N+](=O)[O-])c1C	.	-	.	.	.	.
COc1ccccc1OCc1csc(NC(=O)c2ccco2)n1	-	-	-	98	-	53
COc1ccc2[nH]c(=O)c(CN(C(=O)c3cccc(Cl)c3)c3cccc(C)c3)cc2c1	.	-	-	.	.	.
Cc1ccc(S(=O)(=O)NC(=S)NC2CCCCC2)cc1	-	-	31.6µM	-	-	-
COc1cc(/C=N/Nc2ncc(C(F)(F)F)cc2Cl)cc(OC)c1OC	-	-	-	-	-	-
Cc1ccc(-n2ncc3c(NC4CCCCC4)ncnc32)cc1	.	-	-	.	.	.
CC(=O)Nc1ccc(-c2ccnc3c2CC(C)(C(=O)NCc2ccc(N(C)C)cc2)O3)cc1 (stereo not given)	.	-	.	.	.	.
CN(C)c1ccc(C2C3C(=O)N(c4ccc(C(=O)O)cc4)C(=O)C3ON2c2ccccc2)cc1 (stereo not given)	-	-	-	-	-	-
CO[C@H]1C[C@@H]2CC[C@@H](C)[C@@](O)(O2)C(=O)C(=O)N2CCCC[C@H]2C(=O)OC([C@H](C)C[C@@H]2CC[C@@H](O)[C@H](OC)C2)CC(=O)[C@H](C)/C=C(\C)[C@@H](O)[C@@H](OC)C(=O)[C@H](C)C[C@H](C)/C=C/C=C/C=C/1C (stereo not given in full)	.	.	.	-	-	-
Cc1ccc(NC(=S)Nc2cccc(-c3n[nH]c(=S)o3)c2)cc1	-	-	12.6µM	40.2	-	32.4
CCC(=O)OCCNc1cc(Sc2nc3ccccc3s2)c2nonc2c1[N+](=O)[O-]	-	-	0.251µM	-	?	-
